Test results: PubChem BioAssay (NCATS)
Where “and” joins values, the source holds several entries; their conditions need not be identical. Equal values may be shown once. Results filed as inconclusive are left out. Where a call stands in place of a potency, no number is given. Calls of active or inactive are those of the source. The call rests on the fitted dose curve; in most records, active means well fitted inhibition curve with a large enough effect in the repeat runs; inconclusive means weak or mixed curves; inactive means flat fitted curve, though single readings scatter.

molecular target: Cytochrome P450 2D6 (Homo sapiens) (UniProt P10635); assay: Cytochrome P450 family 2 subfamily D member 6 (CYP2D6) small molecule antagonists: luciferase biochemical (cell-free) qHTS assay (AID 1645840); conditions: P450-Glo CYP2D6 enzyme, luciferin luminescence, 1 h; series mostly up to 57.4 µM; further: nearly all actives have a fitted effect of over 55% in size
Sequence (P10635 whole entry, looked up): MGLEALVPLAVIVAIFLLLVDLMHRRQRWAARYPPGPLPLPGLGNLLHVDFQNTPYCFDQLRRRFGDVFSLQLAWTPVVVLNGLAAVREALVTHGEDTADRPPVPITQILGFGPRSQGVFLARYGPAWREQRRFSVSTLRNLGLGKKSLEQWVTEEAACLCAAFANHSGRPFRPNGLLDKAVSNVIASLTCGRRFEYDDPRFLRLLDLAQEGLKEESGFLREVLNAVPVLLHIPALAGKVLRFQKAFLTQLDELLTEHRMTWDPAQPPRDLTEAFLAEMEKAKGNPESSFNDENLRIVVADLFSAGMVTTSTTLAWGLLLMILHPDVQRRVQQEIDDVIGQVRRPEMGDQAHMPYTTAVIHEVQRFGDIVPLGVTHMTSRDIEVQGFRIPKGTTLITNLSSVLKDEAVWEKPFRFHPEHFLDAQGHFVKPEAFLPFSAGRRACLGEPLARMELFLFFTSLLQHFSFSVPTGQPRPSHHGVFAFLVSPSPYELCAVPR
Method: National Center for Advancing Translational Sciences [NCATS] Assay Overview: Cytochrome P450 (CYP) enzymes are membrane-bound hemeproteins that play a key role in metabolism of drugs and xenobiotics. Assaying the effect of chemicals on CYP isozymes is useful to minimize the adverse drug reactions and toxicities in drug development process. Chemical compounds were tested for their effect on CYP enzyme activities by using P450-Glo (TM) screening systems (Promega Corporation, Madison, WI). These systems provide a luminescent method containing proluciferin substrates and are converted to luciferin products by CYP isozymes. The luciferin products formed are detected with a luciferin detection reagent, and the amount of light produced is proportional to CYP activity. P450-Glo (TM) CYP2D6 screening system (Catalog. No. V9890) was used to detect the compounds that interfere in CYP2D6 activity.
Assay Protocol Summary: Two ul of enzyme-substrate mix was dispensed into medium binding white/solid 1536-well plates (Greiner Bio-One North America Inc., Monroe, NC) using a Flying Reagent Dispenser (FRD, Aurora Discovery, San Diego, CA). […] The assay plates were incubated at room temperature for 10 min. Then 2 ul of NADPH regeneration solution was added to each well of the assay plates using an FRD and incubated at room temperature for 1 h. The reaction was stopped by adding 4 ul of detection reagent using an FRD and after 20 min incubation at room temperature, the luminescence signal was measured using a ViewLux plate reader (Perkin Elmer, Shelton, CT). Data were expressed as relative luminescence units.
Potency means the concentration at half of the fitted maximal effect.

Row | SMILES | Potency
1 | Cc1cc(C(C)(C)C)cc(C)c1CC1=NCCN1 | 4.36 µM (active)
2 | Clc1ccc2nsnc2c1NC1=NCCN1 | 17.4 µM (active)
3 | CC(C)NCC(O)COc1ccc(CCOCC2CC2)cc1 (stereo not given) | inactive
4 | NC(=O)OCC(COC(N)=O)c1ccccc1 | inactive
5 | CN1CCN(CCCN2c3ccccc3Sc3ccc(Cl)cc32)CC1 | 0.155 µM (active)
6 | Clc1ccc2c(c1)C(N1CCNCC1)=Nc1ccccc1O2 | 4.36 µM (active)
7 | COc1cc2nc(N3CCN(C(=O)C4COc5ccccc5O4)CC3)nc(N)c2cc1OC (stereo not given) | inactive
8 | CN(Cc1cnc2nc(N)nc(N)c2n1)c1ccc(C(=O)N[C@@H](CCC(=O)O)C(=O)O)cc1 | inactive
9 | CCOC(=O)Nc1ccc(NCc2ccc(F)cc2)nc1N | 3.09 µM (active)
10 | CN(C)CCC=C1c2ccccc2C=Cc2ccccc21 | 3.89 µM (active) and 8.49 µM (active)
11 | CS(=O)(=O)Nc1ccc([N+](=O)[O-])cc1Oc1ccccc1 | inactive
12 | Clc1ccccc1C(c1ccccc1)(c1ccccc1)n1ccnc1 | 9.77 µM (active)
13 | Cn1ccc2cc3c(cc21)CCN3C(=O)Nc1cccnc1 | inactive
14 | COc1cc2c(c(OC)c1OC)-c1ccc(OC)c(=O)cc1[C@@H](NC(C)=O)CC2 | inactive
15 | C[C@H]1c2cccc(O)c2C(O)=C2C(=O)[C@]3(O)C(O)=C(C(N)=O)C(=O)[C@@H](N(C)C)[C@@H]3[C@@H](O)[C@@H]21 | inactive
16 | Cc1cc(C(C)(C)C)c(O)c(C)c1CC1=NCCN1 | 1.95 µM (active)
17 | O=C1Cc2cc(CCN3CCN(c4nsc5ccccc45)CC3)c(Cl)cc2N1 | 9.77 µM (active)
18 | Cn1c(=O)c2[nH]cnc2n(C)c1=O | inactive
19 | CN1C(C(=O)Nc2ccccn2)=C(O)c2ccccc2S1(=O)=O | inactive
20 | CC(C)(Oc1ccc(C2CC2(Cl)Cl)cc1)C(=O)O (stereo not given) | inactive

Row | SMILES | Potency
21 | C[C@@H]1CC(=O)NN=C1c1ccc(NN=C(C#N)C#N)cc1 | inactive
22 | Cc1cn([C@H]2C[C@H](N=[N+]=[N-])[C@@H](CO)O2)c(=O)[nH]c1=O | inactive
23 | NS(=O)(=O)c1cc2c(cc1Cl)NCNS2(=O)=O | inactive
24 | CC(=O)OCC(CCn1cnc2cnc(N)nc21)COC(C)=O | inactive
25 | CN1CCC(=C2c3ccccc3CC(=O)c3sccc32)CC1 | 1.38 µM (active)
26 | Cn1c(=O)c2c(ncn2C)n(C)c1=O | inactive
27 | CCOC(=O)c1ncn2c1CN(C)C(=O)c1cc(F)ccc1-2 | inactive
28 | COc1ccc2[nH]cc(CCNC(C)=O)c2c1 | inactive
29 | COc1ccc(CCN(C)CCCC(C#N)(c2ccc(OC)c(OC)c2)C(C)C)cc1OC (stereo not given) | inactive
30 | COc1ccc2c(c1)c(CC(=O)O)c(C)n2C(=O)c1ccc(Cl)cc1 | inactive
31 | CC12CC3CC(C)(C1)CC(N)(C3)C2 | inactive
32 | Cc1cn([C@H]2C=C[C@@H](CO)O2)c(=O)[nH]c1=O | inactive
33 | COc1nc(C)nc(Cl)c1NC1=NCCN1 | inactive
34 | OCCN(CCO)c1nc(N2CCCCC2)c2nc(N(CCO)CCO)nc(N3CCCCC3)c2n1 | 4.9 µM (active)
35 | O=C(Nc1ccc([N+](=O)[O-])cc1Cl)c1cc(Cl)ccc1O | 13.5 µM (active)
36 | CC(C)(C)C(=O)Oc1ccc(S(=O)(=O)Nc2ccccc2C(=O)NCC(=O)O)cc1 | inactive
37 | CCC1(C)CC(=O)NC1=O (stereo not given) | inactive
38 | CC[N+](CC)(CC)CCOc1cccc(OCC[N+](CC)(CC)CC)c1OCC[N+](CC)(CC)CC | inactive
39 | Cc1ccc(C(=O)Nc2ccc(S(=O)(=O)O)c3cc(S(=O)(=O)O)cc(S(=O)(=O)O)c23)cc1NC(=O)c1cccc(NC(=O)Nc2cccc(C(=O)Nc3cc(C(=O)Nc4ccc(S(=O)(=O)O)c5cc(S(=O)(=O)O)cc(S(=O)(=O)O)c45)ccc3C)c2)c1 | inactive
40 | N[C@@H](Cc1c[nH]c2ccc(O)cc12)C(=O)O | 19.5 µM (active)
